NPR2 activator: human GC-B receptor activators, primary screen, HEK293 GC-B cells, cGMP TR-FRET, EC30 CNP; 0% at EC30 CNP, 100% saturating CNP; activation, % at 10 µM; 370,000 tested, 0.11% active;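 active = activation at 10 µM reaching about 35% in either raw or pattern-adjusted values, limit read from the data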
ADAM10 inh: human ADAM10 inhibitors, primary screen, biochemical, QFRET, HTS. inhibition, % at 7 µM. 370,000 tested, 0.62% active. AID 720582, 2013. recombinant ADAM10, EDANS/DABCYL FRET peptide cleavage, 3 h. Disintegrin and metalloproteinase domain-containing protein 10 (Homo sapiens), O14672;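 active = inhibition above a per-campaign cutoff equal to the mean of compounds falling between control-based bounds plus 3 SD, cut at about 20% in these data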
NPR1 activator: GC-A stimulated cGMP production enhancers – HEK293 GC-A cells, cGMP TR-FRET, EC30 ANP, primary screen. Atrial natriuretic peptide receptor 1 (Homo sapiens), P16066. 0% at EC30 ANP, 100% saturating ANP. activation, % at 10 µM. 370,000 tested, 0.14% active; in the data active = activation above about 40%
proKLK7 act: proKLK7 zymogen activators, primary screen, biochemical, fluorescence intensity; Kallikrein-7 (Homo sapiens), P49862; purified proKLK7, EDANS-DABCYL substrate fluorescence; 100% is mature enzyme control, 0% vehicle; activation, % at 7 µM; 370,000 tested, 0.9% active; AID 652039, 2013;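 active = activation above the mean of all tested compounds plus 3 SD, computed per campaign excluding outliers beyond control limits, cut at about 13% in these data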
Target sequence (P49862 whole entry, looked up): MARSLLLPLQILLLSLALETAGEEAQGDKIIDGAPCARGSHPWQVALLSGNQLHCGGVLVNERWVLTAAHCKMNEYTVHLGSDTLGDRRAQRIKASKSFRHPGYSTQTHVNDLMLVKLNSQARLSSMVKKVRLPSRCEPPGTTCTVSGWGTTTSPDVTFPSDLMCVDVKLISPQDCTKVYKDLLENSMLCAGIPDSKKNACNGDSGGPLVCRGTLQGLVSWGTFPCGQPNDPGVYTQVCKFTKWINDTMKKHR
ADAM17 inh: ADAM17 inhibitors, primary screen, biochemical, QFRET. Disintegrin and metalloproteinase domain-containing protein 17 (Homo sapiens), P78536. recombinant ADAM17, EDANS/DABCYL FRET peptide cleavage. inhibition, % at 6.95 µM. 370,000 tested, 0.83% active;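 active = inhibition above the mean of compounds lying between control limits plus 3 SD, set per campaign, cut at about 8.5% in these data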
ADAM10 confirm: human ADAM10 inhibitors, confirmation, biochemical, QFRET, triplicate. ADAM10 QFRET peptide cleavage, EDANS fluorescence. inhibition, % at 6.95 µM. 2,100 tested, 1% active. AID 743208, 2013. shares compounds with ADAM10 inh;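 active = inhibition above about 20% chosen separately for each screening run, limit read from the data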
ADAM17 ctr: ADAM17 inhibitors, counter-screen for ADAM10 exosite inhibitor project, biochemical, QFRET, high throughput; 2,100 tested, 0.5% active; ADAM17 QFRET peptide cleavage, EDANS fluorescence; shares compounds with ADAM10 inh; inhibition, % at 6.95 µM; AID 743214, 2013;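 active = mean triplicate inhibition above the solvent-only control wells' mean plus 3 SD, cut at about 12% in these data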
ADAM10 counter: ADAM10 inhibitors, counter-screen for ADAM17 exosite inhibitor project, biochemical, FRET, human ADAM10 | inhibition, % at 6.95 µM | 2,900 tested, 47% active | recombinant ADAM10, EDANS/DABCYL FRET peptide cleavage, 3 h | shares compounds with ADAM17 inh;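 active = mean inhibition over the triplicate runs exceeds the activity threshold set in the earlier primary screen, cut at about 20% in these data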
ADAM17 confirm: ADAM17 inhibitors, hit retest, confirmation, biochemical, QFRET peptide cleavage; shares compounds with ADAM17 inh; recombinant ADAM17, EDANS/DABCYL QFRET peptide cleavage; inhibition, % at 6.95 µM; 2,900 tested, 65% active;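 active = mean inhibition across replicates above the hit cutoff set in the primary screen, cut at about 8.5% in these data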
A number is an active result; i = inactive; nt = no result shown. Only some compounds are listed: those with a hit (about 2.2% of all), similar ones and a draw of the others.

SMILES	NPR2 activator	ADAM10 inh	NPR1 activator	proKLK7 act	ADAM17 inh	ADAM10 confirm	ADAM17 ctr	ADAM10 counter	ADAM17 confirm
COc1ccc2c(c1)CCCN2C(=O)C1CCCN(S(=O)(=O)c2ccc(Cl)s2)C1 (stereo not given)	i	i	i	i	i	nt	nt	nt	nt
O=C(C(=O)N1CCC(CNC(=O)C2COc3ccccc3O2)CC1)c1cccs1 (stereo not given)	i	i	i	i	i	nt	nt	nt	nt
COc1ccc(-c2n[nH]c(=S)n2-c2cc(OC)ccc2OC)cc1	i	i	i	i	i	nt	nt	nt	nt
COc1ccc(N=C2SC(CC(=O)Nc3ccccc3)C(=O)N2Cc2ccco2)cc1 (stereo not given)	i	28.4	i	i	9.3	i	i	20.5	13.8
OC(CNCC(c1ccc(Cl)cc1Cl)c1c[nH]c2ccccc12)c1ccccc1 (stereo not given)	i	26.4	i	i	12.2	i	i	36.9	17.0
CC(=O)CC[C@H]1CC[C@]2(CCCN(S(=O)(=O)C3CCCCC3)C2)O1	i	i	i	i	i	nt	nt	nt	nt
Cc1cccc(C)c1OCC(=O)N(Cc1ccc(Cl)cc1)C1CCS(=O)(=O)C1 (stereo not given)	i	20.2	i	i	9.2	i	i	i	i
COC(=O)[C@H](CC(C)C)N(Cc1cn(Cc2ccc(C)cc2)nn1)S(=O)(=O)c1ccc(F)cc1Br	i	i	i	i	i	nt	nt	nt	nt
Cc1cc(C)c(CSc2ncc(-c3ccc([N+](=O)[O-])cc3)[nH]2)c(C)c1	i	34	i	i	11	i	i	41	23
CCOC(=O)C1=C2c3ccc4ccccc4c3CC(C)(C)N2C(=O)C1=O	i	i	i	i	i	nt	nt	nt	nt
Cc1ccc(NC(=S)NNC(=O)CSc2nnc(SCc3cccc4ccccc34)s2)cc1	i	21	i	i	9.3	i	i	26	11
CCOCCCNC(=O)c1cc2c(=O)[nH]c3ccccc3c2s1	i	i	i	i	i	nt	nt	nt	nt
O=C(CNC(=S)N(Cc1ccccc1)Cc1ccccc1F)NCCc1ccc(Cl)cc1	i	24	i	i	10	i	i	21	14
COC(=O)C1CN(CCO)CCS(=O)(=O)N1Cc1cccc(Cl)c1 (stereo not given)	i	i	i	i	i	nt	nt	nt	nt
CC(C)C[C@H](NC(=O)c1[nH]cnc1C(=O)N[C@@H](C)C(=O)OCc1ccccc1)C(=O)OC(C)(C)C	i	28.9	i	i	14.1	i	i	39.2	21.1
CCOc1cc(/C=N/NC(=O)CNc2cccc(C)c2)ccc1OC(=O)c1ccccc1	i	25	i	i	12	i	i	33	16
CCOC(=O)[C@]12CCCCC/C=C\1N(Cc1ccc(OC)cc1)C(=O)[C@H]2CC(=O)NCc1ccc(OC)c(OC)c1	i	i	i	i	i	nt	nt	nt	nt
C[C@@H]1C[C@H]2[C@@H](Cc3ccccc3)C(=O)N3[C@H](c4ccccc4)[C@H](C)C[C@H]3[C@@H](Cc3ccccc3)C(=O)N2[C@@H]1c1ccccc1	i	i	i	i	i	nt	nt	nt	nt
Cc1ccc2c(c1)N(CCCC(=O)NCc1c(F)cccc1F)C(=O)CO2	i	i	i	i	i	nt	nt	nt	nt
CCOC(=O)Cc1csc(NS(=O)(=O)c2ccc3c4c(cccc24)C(=O)N3CC)n1	i	i	i	i	i	nt	nt	nt	nt
CC(C)C[C@H](NC(=O)c1nc[nH]c1C(=O)NCC(=O)OC(C)(C)C)C(=O)OC(C)(C)C	i	25.6	i	i	12.6	i	i	30.3	14.9
COCC(=O)N(C)[C@H]1C[C@H]2c3[nH]c4c(-c5ccc6c(c5)OCO6)cccc4c3CCN2C(=O)[C@H]1[C@H](C)O	i	i	i	i	i	nt	nt	nt	nt
O=C(NC1CCC1)c1ccc(C#Cc2cccc(F)c2)nc1	i	i	i	i	i	nt	nt	nt	nt
COc1cc(NC(=S)NCCC(c2ccccc2)c2ccccc2)cc(OC)c1	i	23	i	i	12	i	i	20	13
C[C@H](CO)N1C[C@H](C)[C@@H](CN(C)C(=O)Nc2ccc(C(F)(F)F)cc2)Oc2ccc(NC(=O)Nc3ccccc3)cc2C1=O	i	i	i	i	i	nt	nt	nt	nt
SMILES	NPR2 activator	ADAM10 inh	NPR1 activator	proKLK7 act	ADAM17 inh	ADAM10 confirm	ADAM17 ctr	ADAM10 counter	ADAM17 confirm
OCCNc1nc(Nc2ccccc2Oc2ccccc2)nc(N2CCCC2)n1	i	27.4	i	i	11.5	i	i	20.9	12.9
CCOC(=O)CC[C@@H]1CC[C@]2(CCCN(C(=O)c3cccnc3)C2)O1	i	i	i	i	i	nt	nt	nt	nt
C[C@H](NC(=O)c1nc[nH]c1C(=O)N[C@@H](Cc1ccccc1)C(=O)OC(C)(C)C)C(=O)OC(C)(C)C	i	22.4	i	i	10.0	i	i	50.0	23.7
COc1ccc(-n2c(COc3ccccc3)nnc2SCC(=O)Nc2ccccc2-c2ccccc2)cc1	i	20.4	i	i	10.6	i	i	24.3	13.4
Cc1ccc(NC(=O)CSc2nn(-c3ccc(Cl)cc3)c(=S)s2)cc1S(=O)(=O)N(C)C	i	25.3	i	i	9.8	i	i	28.1	19.5
O=C(Nc1ccccc1)OCC1COC(c2ccccc2)(c2ccccc2)O1 (stereo not given)	i	25	i	i	11	i	i	24	12
Cc1cccc(OCCCSc2nc3ccccc3[nH]2)c1	i	21	i	i	10	i	i	i	9.8

Bioassay records from PubChem BioAssay.
